Results taken from PubChem BioAssay AID1159580 (chemical genetic matrix, 2015).
Several values for one entry are separate records, joined by “and”; a condition that tells them apart may be missing. Equal values may be shown once. Among all 5,500 compounds or so, about 2,000 (36%) were called active. Another 18% or so got no clear call; they are omitted. Cut-off read from the data, not from the text of the source: active = normalized growth mostly below about 0.91 (no sharp cut-off); inconclusive = no clear call, values can overlap the other calls; inactive = mostly above about 0.92. Some of the results follow.

Test: chemical genetic growth profiling, strain panel (AID 1159580);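 note: tested at 20 µM; growth read once vehicle control cultures reached saturation at 30 °C; 1 = growth at the plate median or of vehicle wells; lower values mean less growth of the strain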
Details: growth OD

Measured: normalized growth

CC(C)NCC(O)COc1cccc2[nH]ccc12 (stereo not given)
inactive: S. cerevisiae deletion strains, locus YJR075W, strain HOC1, active compounds read low 1.01 | S. cerevisiae deletion strains, locus YKL009W, strain mrt4, active compounds read low 0.966 | S. cerevisiae deletion strains, locus YKL068W, active compounds read low 0.984 | S. cerevisiae deletion strains, locus YKL085W, strain MDH1 (second series), active compounds read low 0.968 | S. cerevisiae deletion strains, locus YKL085W, strain MDH1, active compounds read low 0.968 | S. cerevisiae deletion strains, locus YKL160W, strain elf1, active compounds read low 1 | S. cerevisiae deletion strains, locus YKL190W, strain CNB1, active compounds read low 0.993 | S. cerevisiae deletion strains, locus YKR001C, strain vps1, active compounds read low 0.988 | S. cerevisiae deletion strains, locus YKR026C, strain gcn3, active compounds read low 0.966 | S. cerevisiae deletion strains, locus YKR091W, strain srl3, active compounds read low 0.992 | S. cerevisiae deletion strains, locus YLL026W, active compounds read low 0.983 | S. cerevisiae deletion strains, locus YLL041C, strain sdh2, active compounds read low 0.983 | S. cerevisiae deletion strains, locus YLR027C, strain aat2, active compounds read low 0.985 | S. cerevisiae deletion strains, locus YLR039C, strain RIC1, active compounds read low 0.962 | S. cerevisiae deletion strains, locus YLR058C, strain SHM2, active compounds read low 0.996 | S. cerevisiae deletion strains, locus YLR102C, strain apc9, active compounds read low 0.988 | S. cerevisiae deletion strains, locus YLR113W, strain HOG1, active compounds read low 0.987 | S. cerevisiae deletion strains, locus YLR221C, strain rsa3, active compounds read low 0.994 | S. cerevisiae deletion strains, locus YLR258W, strain gsy2, active compounds read low 0.981 | S. cerevisiae deletion strains, locus YLR262C, strain YPT6 (second series), active compounds read low 0.994 | S. cerevisiae deletion strains, locus YLR262C, strain YPT6, active compounds read low 0.966 | S. cerevisiae deletion strains, locus YLR268W, strain sec22, active compounds read low 0.953 | S. cerevisiae deletion strains, locus YLR320W, strain mms22, active compounds read low 0.977 | S. cerevisiae deletion strains, locus YLR330W, strain CHS5, active compounds read low 0.978 | S. cerevisiae deletion strains, locus YLR342W, strain FKS1 (second series), active compounds read low 0.994 | S. cerevisiae deletion strains, locus YLR342W, strain FKS1, active compounds read low 0.996 | S. cerevisiae deletion strains, locus YLR357W, strain rsc2, active compounds read low 0.952 | S. cerevisiae deletion strains, locus YLR370C, strain arc18, active compounds read low 0.974 | S. cerevisiae deletion strains, locus YLR371W, strain rom2, active compounds read low 0.97 | S. cerevisiae deletion strains, locus YLR384C, strain iki3, active compounds read low 0.992 | S. cerevisiae deletion strains, locus YLR418C, strain cdc73, active compounds read low 1 | S. cerevisiae deletion strains, locus YML016C, strain PPZ1, active compounds read low 0.995 | S. cerevisiae deletion strains, locus YML032C, strain rad52, active compounds read low 0.984 | S. cerevisiae deletion strains, locus YML120C, strain ndi1, active compounds read low 0.976 | S. cerevisiae deletion strains, locus YML124C, strain tub3, active compounds read low 0.989 | S. cerevisiae deletion strains, locus YMR058W, strain fet3, active compounds read low 0.977 | S. cerevisiae deletion strains, locus YMR078C, strain ctf18, active compounds read low 0.981 | S. cerevisiae deletion strains, locus YMR125W, strain sto1, active compounds read low 0.953 | S. cerevisiae deletion strains, locus YMR129W, active compounds read low 0.974 | S. cerevisiae deletion strains, locus YMR205C, strain PFK2, active compounds read low 0.968 | S. cerevisiae deletion strains, locus YMR223W, strain ubp8, active compounds read low 1.03 | S. cerevisiae deletion strains, locus YMR231W, strain pep5, active compounds read low 0.984 | S. cerevisiae deletion strains, locus YMR263W, strain SAP30, active compounds read low 0.985 and 1 and 0.998 | S. cerevisiae deletion strains, locus YMR307W, strain GAS1, active compounds read low 1 and 0.998 | S. cerevisiae deletion strains, locus YNL067W, strain RPL9B, active compounds read low 0.992 | S. cerevisiae deletion strains, locus YNL071W, strain lat1, active compounds read low 0.982 | S. cerevisiae deletion strains, locus YNL128W, strain TEP1, active compounds read low 0.986 | S. cerevisiae deletion strains, locus YNL153C, strain GIM3, active compounds read low 1.01 | S. cerevisiae deletion strains, locus YNL175C, strain NOP13, active compounds read low 0.995 and 1.02 | S. cerevisiae deletion strains, locus YNL183C, strain NPR1, active compounds read low 0.955 | S. cerevisiae deletion strains, locus YNL197C, strain WHI3, active compounds read low 0.986 and 1.02 | S. cerevisiae deletion strains, locus YNL209W, strain ssb2, active compounds read low 0.99 | S. cerevisiae deletion strains, locus YNL224C, strain SQS1, active compounds read low 0.992 and 0.996 | S. cerevisiae deletion strains, locus YNL233W, strain BNI4, active compounds read low 0.995 | S. cerevisiae deletion strains, locus YNL248C, strain rpa49, active compounds read low 1 | S. cerevisiae deletion strains, locus YNL250W, strain rad50, active compounds read low 0.986 | S. cerevisiae deletion strains, locus YNL271C, strain bni1, active compounds read low 0.993 | S. cerevisiae deletion strains, locus YNL298W, strain CLA4, active compounds read low 0.977 | S. cerevisiae deletion strains, locus YNL307C, strain MCK1, active compounds read low 0.982 | S. cerevisiae deletion strains, locus YNL322C, strain KRE1 (second series), active compounds read low 0.994 | S. cerevisiae deletion strains, locus YNL322C, strain KRE1, active compounds read low 0.995 and 0.991 and 1.02 | S. cerevisiae deletion strains, locus YNR049C, strain mso1, active compounds read low 0.975 | S. cerevisiae deletion strains, locus YNR052C, strain pop2, active compounds read low 0.967 | S. cerevisiae deletion strains, locus YOL006C, strain TOP1, active compounds read low 1.04 | S. cerevisiae deletion strains, locus YOL012C, strain htz1 0.915 | S. cerevisiae deletion strains, locus YOL147C, strain pex11, active compounds read low 0.992 | S. cerevisiae deletion strains, locus YOR001W, strain rrp6, active compounds read low 0.994 | S. cerevisiae deletion strains, locus YOR061W, strain CKA2, active compounds read low 0.996 | S. cerevisiae deletion strains, locus YOR069W, strain VPS5, active compounds read low 0.991 | S. cerevisiae deletion strains, locus YOR070C, strain gyp1, active compounds read low 0.981 | S. cerevisiae deletion strains, locus YOR080W, strain dia2, active compounds read low 0.983 | S. cerevisiae deletion strains, locus YOR083W, strain WHI5 (second series), active compounds read low 1.02 and 0.995 | S. cerevisiae deletion strains, locus YOR083W, strain WHI5, active compounds read low 1.01 | S. cerevisiae deletion strains, locus YOR106W, strain vam3, active compounds read low 1 | S. cerevisiae deletion strains, locus YOR136W, strain idh2, active compounds read low 0.995 | S. cerevisiae deletion strains, locus YOR144C, strain elg1, active compounds read low 0.992 | S. cerevisiae deletion strains, locus YOR184W, strain ser1, active compounds read low 0.988 | S. cerevisiae deletion strains, locus YOR231W, strain MKK1, active compounds read low 1 | S. cerevisiae deletion strains, locus YOR265W, strain rbl2, active compounds read low 0.982 | S. cerevisiae deletion strains, locus YOR270C, strain vph1, active compounds read low 0.973 | S. cerevisiae deletion strains, locus YOR290C, strain snf2, active compounds read low 0.963 | S. cerevisiae deletion strains, locus YOR316C, strain cot1, active compounds read low 0.98 | S. cerevisiae deletion strains, locus YPL051W, strain arl3, active compounds read low 0.996 | S. cerevisiae deletion strains, locus YPL055C, strain LGE1, active compounds read low 1.01 and 0.998 | S. cerevisiae deletion strains, locus YPL078C, strain atp4, active compounds read low 0.989 | S. cerevisiae deletion strains, locus YPL106C, strain sse1, active compounds read low 0.979 | S. cerevisiae deletion strains, locus YPL240C, strain hsp82, active compounds read low 0.98 | S. cerevisiae deletion strains, locus YPL241C, strain CIN2, active compounds read low 0.991 and 0.996 | S. cerevisiae deletion strains, locus YPL256C, strain CLN2, active compounds read low 0.99 | S. cerevisiae deletion strains, locus YPR119W, strain clb2, active compounds read low 0.981 | S. cerevisiae deletion strains, locus YPR141C, strain kar3, active compounds read low 0.993 | S. cerevisiae deletion strains, locus YPR163C, strain tif3, active compounds read low 0.984 | S. cerevisiae deletion strains, locus YPR167C, strain met16, active compounds read low 0.977 | S. cerevisiae deletion strains, strain wtn01, active compounds read low 0.985 | S. cerevisiae strains, strain wild type, active compounds read low 1
